These results are taken from PubChem BioAssay (NCI).

Compounds without any hit were thinned out: in the full panel of roughly 79,000, 15% have a hit. Values without a mark were called inactive. The source made the active and inactive calls. No stated cut-off is given here; in the data, active means growth inhibition above about 70%; inactive means the rest.

A short description of test [1]: NCI Yeast Anticancer Drug Screen. Data for the rad50 strain (AID 155).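 Further: 0% = growth of vehicle-only cultures of the same strain.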 The conditions noted are these: S. cerevisiae rad50 strain growth inhibition; at 50.0 µM; active compounds read high. The method in brief:
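Vehicle-treated cultures provide the reference for the growth inhibition reported for compound-exposed, repair-deficient yeast.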

Test [2] can be described thus: NCI Yeast Anticancer Drug Screen. Data for the mec2-1 strain (AID 157). The conditions noted are these: S. cerevisiae mec2-1 strain, at 50.0 µM, active compounds read high. The method in brief:
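mec2-1 yeast strain, carrying an alteration in DNA damage repair or cell cycle control, was exposed to compounds; growth inhibition was measured relative to vehicle-treated controls.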

The nature of test [3]: NCI Yeast Anticancer Drug Screen. Data for the sgs1 mgt1 strain (AID 161).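 Further: 0% = growth of cultures given vehicle only.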 Particulars: S. cerevisiae sgs1 mgt1 strain, at 50.0 µM, active compounds read high. The method in brief:
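Yeast cells carrying a defined DNA-repair defect were exposed to test compounds. Growth inhibition was measured relative to vehicle-treated controls.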

Test [4] is described as follows: NCI Yeast Anticancer Drug Screen. Data for the cln2 rad14 strain (AID 165).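 Further: 0% = growth equal to vehicle treated cultures.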 The conditions noted are these: S. cerevisiae cln2 rad14 strain, at 50.0 µM, active compounds read high. The essentials:
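Yeast carrying cln2 and rad14 alterations (cell cycle control and DNA damage repair) were exposed to compounds. Growth inhibition was measured against vehicle-treated controls.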

The nature of test [5]: NCI Yeast Anticancer Drug Screen. Data for the bub3 strain (AID 167). The conditions noted are these: S. cerevisiae bub3 mutant strain, at 50.0 µM, active compounds read high. The method in brief:
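Mutant yeast screening strain plus compound; vehicle-treated cultures serve as the 0% inhibition reference.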

Test [6] can be described thus: NCI Yeast Anticancer Drug Screen. Data for the mlh1 rad18 strain (AID 175). Particulars: S. cerevisiae mlh1 rad18 strain growth inhibition; at 50.0 µM; active compounds read high. The method in brief: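 Growth inhibition of the yeast strain was measured after compound exposure and expressed relative to vehicle-treated controls. The strain carries defined defects in DNA damage repair.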

As to `Cc1cccc2c1C(=O)OC2(c1cccc2ccccc12)c1cccc2ccccc12`, the growth inhibition is -16.4% in test [1]; 3.9% in test [2]; 4.5% in test [3]; -15.7% in test [4]; 0% in test [5]; 1.6% in test [6].
Turning to `CCCCCc1nc2c(c(=O)n(C)c(=O)n2C)n1C`, the growth inhibition in test [1] was 14.2%; in test [2], -9.35%; in test [3] it was -1%; in test [4], 0%; in test [5] it was 6%; in test [6], 17.6%.
As for `COC(=O)c1nc(N)nc(N)c1[N+](=O)[O-]`, the growth inhibition in test [1] is -8.45%; in test [2], -17.7%; in test [3], -22.6%; in test [4], -15.2%; in test [5], -4.05%; in test [6] it was -14.9%.
As to `COc1ccc2nc3cc([N+](=O)[O-])ccc3c(Nc3ccc(S(=O)(=O)N=C(N)N)cc3)c2c1`, the growth inhibition in test [1] was 59.8%; in test [2], 21.8%; in test [3], 48.5%; in test [4], 12.8%; in test [5] it was 38.8%; in test [6] it was 53.9%.
For the compound `CC(=O)Oc1cccn(C)c1=O`, the growth inhibition in test [1] is 18.6%; in test [2], 19.1%; in test [3], -6.35%; in test [4] it was 24.6%; in test [5], 32.5%; in test [6] it was 21.1%.
Take `O=C(CCC(=O)C1CCC/C1=N/O)Nc1ccc(Cl)cc1` (stereo not given): the growth inhibition was -40.4% in test [1]; -0.4% in test [2]; 7.4% in test [3]; 26.1% in test [4]; 9.55% in test [5]; 21.1% in test [6].
For the compound `COc1cc([C@@H]2C3C(=O)c4ccccc4C3[C@@H](c3cc(OC)c(OC)c(OC)c3)C23Cc2ccccc2C3=O)cc(OC)c1OC` (stereo not given in full), the growth inhibition is -6.5% in test [1]; -0.95% in test [2]; -11.2% in test [3]; 4.55% in test [4]; 23.4% in test [5]; 16% in test [6].
For the compound `Fc1cccc(CSC(=S)Nc2ccc(Cl)c(C(F)(F)F)c2)c1`, the growth inhibition in test [1] was 99.1% (active); in test [2] it was 99.5% (active); in test [3], 99.5% (active); in test [4] it was 99.2% (active); in test [5] it was 99.2% (active); in test [6], 99% (active).
With `O=C1Nc2cc([N+](=O)[O-])c(Br)cc2C1=O`, the growth inhibition was 22.1% in test [1]; 27.4% in test [2]; 0.7% in test [3]; 14.9% in test [4]; 5.8% in test [5]; 12.1% in test [6].
Regarding `N#CCCn1[nH]c(=O)c(Cl)c(Cl)c1=O`, the growth inhibition is 6.95% in test [1]; 4.6% in test [2]; -3.9% in test [3]; -6.8% in test [4]; 4.15% in test [5]; -3.3% in test [6].
As for `O=C(O)C1(C(=O)O)CCN(S(=O)(=O)c2ccccc2)CC1`, the growth inhibition in test [1] was -4%; in test [2] it was -10.9%; in test [3], -39%; in test [4], -5.2%; in test [5], -9.85%; in test [6], -7%.
In the case of `CC1(c2ccco2)CCC(=O)CC1=O` (stereo not given), the growth inhibition in test [1] was 4.2%; in test [2] it was 4.25%; in test [3], 4.1%; in test [4], 11.2%; in test [5] it was -12.9%; in test [6] it was 1.1%.
In the case of `CCOC(=O)C1CCC2c3[nH]c4ccccc4c3CCN2C1=O` (stereo not given), the growth inhibition in test [1] was -25.3%; in test [2] it was -39.8%; in test [3] it was -8.65%; in test [4], 1.6%; in test [5] it was 31.1%; in test [6], -20.9%.
For `C(CC1CCNCC1)CC1CCNCC1`, the growth inhibition in test [1] was -39.7%; in test [2] it was -19.1%; in test [3], -20.3%; in test [4], -23.8%; in test [5], 12.2%; in test [6] it was -64.7%.
With `CN1CCN(C(=S)N(C(=O)c2ccc(Cl)cc2)c2ccccc2)CC1`, the growth inhibition in test [1] was -49.2%; in test [2] it was -36.5%; in test [3], -20.6%; in test [4], -6.8%; in test [5] it was 4.65%; in test [6] it was -7.25%.
As to `O=C(/C=C(/CC(O)(c1ccccc1)c1ccccc1)Nc1ccccc1)c1ccccc1`, the growth inhibition was 10.3% in test [1]; -2.7% in test [2]; -6.4% in test [3]; 2.35% in test [4]; -1.2% in test [5]; -2.1% in test [6].
`CCCC(=O)OCCC(C)C`: the growth inhibition is 30.9% in test [1]; 10.3% in test [2]; 13.3% in test [3]; -29.9% in test [4]; -13.5% in test [5]; 22.4% in test [6].
For `COc1cc(Cl)ccc1NC(=O)COc1ccc(Cl)cc1`, the growth inhibition in test [1] is 4.55%; in test [2] it was 0.5%; in test [3] it was -12.8%; in test [4], -3.6%; in test [5], 20%; in test [6], -17.1%.
Take `O=C(c1ccccc1)C1C(c2ccccc2)SC(c2ccccc2)CC1(O)c1ccccc1` (stereo not given): the growth inhibition in test [1] is 24.1%; in test [2] it was 1.8%; in test [3], 11.5%; in test [4] it was 16.9%; in test [5], -3.45%; in test [6], 13.3%.
Take `COC(=O)CC1(C(=O)OC)Oc2ccc(Br)cc2C(=O)N1c1ccc(Br)cc1Cl` (stereo not given): the growth inhibition in test [1] was 26.9%; in test [2] it was -16.4%; in test [3], 24.6%; in test [4] it was 15.2%; in test [5], 19.4%; in test [6], 27.7%.
